This note sets out measurements from ChEMBL document CHEMBL3988442, “University of Dundee, Small-Polar-MMV Screening Library” (2021).

Set-up in all cases: scale not given: direction of the effect not stated beside the values
Experiment [1] concerns the target Protein translocase subunit SecA (Escherichia coli (strain K12)) (UniProt P10408). As to the kind of experiment: Assay to Identify E. coli SecA ATPase Inhibitors. Type of experiment: functional. Conditions: 30 µM.
The target of experiment [2] is T1, Ubiquitin-activating enzyme e1, putative (Leishmania donovani (strain BPK282A1)) (UniProt E9BSI1).
T1 sequence (whole entry): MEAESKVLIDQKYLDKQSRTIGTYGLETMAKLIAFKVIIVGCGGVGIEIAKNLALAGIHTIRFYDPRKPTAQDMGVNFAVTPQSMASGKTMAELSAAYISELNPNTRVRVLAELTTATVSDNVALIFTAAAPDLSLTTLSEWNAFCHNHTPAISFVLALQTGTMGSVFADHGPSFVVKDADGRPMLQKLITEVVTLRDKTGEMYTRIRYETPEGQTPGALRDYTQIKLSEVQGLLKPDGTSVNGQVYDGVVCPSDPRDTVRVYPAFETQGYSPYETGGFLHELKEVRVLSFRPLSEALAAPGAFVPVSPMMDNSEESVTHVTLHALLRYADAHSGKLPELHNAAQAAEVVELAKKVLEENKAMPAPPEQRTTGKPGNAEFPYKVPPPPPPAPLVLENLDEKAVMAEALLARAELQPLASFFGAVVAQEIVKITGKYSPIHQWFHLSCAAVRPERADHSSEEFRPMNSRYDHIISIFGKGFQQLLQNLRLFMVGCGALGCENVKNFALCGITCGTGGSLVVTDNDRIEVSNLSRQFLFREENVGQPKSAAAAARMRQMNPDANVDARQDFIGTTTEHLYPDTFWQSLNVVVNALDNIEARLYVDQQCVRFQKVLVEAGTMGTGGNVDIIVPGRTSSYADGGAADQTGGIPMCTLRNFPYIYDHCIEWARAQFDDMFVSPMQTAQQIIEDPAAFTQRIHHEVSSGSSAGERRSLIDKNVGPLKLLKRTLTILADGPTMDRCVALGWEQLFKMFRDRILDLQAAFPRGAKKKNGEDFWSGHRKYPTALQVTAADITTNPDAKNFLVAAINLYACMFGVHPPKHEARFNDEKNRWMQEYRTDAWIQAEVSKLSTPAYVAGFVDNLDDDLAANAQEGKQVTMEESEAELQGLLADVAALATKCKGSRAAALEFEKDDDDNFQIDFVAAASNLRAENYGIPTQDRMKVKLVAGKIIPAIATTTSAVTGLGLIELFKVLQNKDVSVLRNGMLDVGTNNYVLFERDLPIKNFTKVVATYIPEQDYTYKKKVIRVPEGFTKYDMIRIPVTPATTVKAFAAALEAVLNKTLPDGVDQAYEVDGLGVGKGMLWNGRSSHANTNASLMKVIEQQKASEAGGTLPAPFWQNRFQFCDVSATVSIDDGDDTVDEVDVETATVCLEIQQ
As to the kind of experiment: Leishmania donovani Ubiquitin Activating Enzyme (LdE1). Format: functional. Conditions: 30 µM.

The target of experiment [3] is AMP-activated protein kinase, AMPK (Homo sapiens) (UniProt P54646+O43741+P54619+Q9UGJ0+Q9Y478+Q13131+Q9UGI9). In words: AMP-dependent Kinase enzyme assay. An in vitro enzyme assay that detects ADP turnover that is directly proportional to AMPK activity. This uses naive AMPK that is activated during the assay with MK-8722. Format: functional. Conditions: 30 µM.
Experiment [4] deals with Sialic acid-binding Ig-like lectin 9 (Homo sapiens) (UniProt Q9Y336). In words: Hs-Siglec9 ALPHAscreen SOP 20170721. Conditions: 10 µM.
The test system of experiment [5] is Trypanosoma cruzi. In words: Trypanosoma cruzi phosphomannomutase and mannose-1-phosphate guanylyltransferase assay. Format: functional. Conditions: 10 µM.
Experiment [6] deals with T2, Arginase-2, mitochondrial (Homo sapiens) (UniProt P78540).
T2 sequence (whole entry): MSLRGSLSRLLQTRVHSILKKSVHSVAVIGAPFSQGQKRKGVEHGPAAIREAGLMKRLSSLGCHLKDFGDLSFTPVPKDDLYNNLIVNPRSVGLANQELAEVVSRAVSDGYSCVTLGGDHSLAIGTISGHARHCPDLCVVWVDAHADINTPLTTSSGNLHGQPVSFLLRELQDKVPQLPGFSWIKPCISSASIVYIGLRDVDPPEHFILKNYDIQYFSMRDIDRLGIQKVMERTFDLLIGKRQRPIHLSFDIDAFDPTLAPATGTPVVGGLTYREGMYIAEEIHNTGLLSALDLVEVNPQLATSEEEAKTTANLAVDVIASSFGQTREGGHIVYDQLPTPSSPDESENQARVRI
In words: in vitro enzyme assay to detect the production of urea directly proportional to the activity of Arginase II. Further: in the data most compounds retested in dose-response had high values. Conditions: 33.3 µM. Type of experiment: functional.

Experiment [7] concerns the target T3, Proteasome subunit beta (Trypanosoma cruzi) (UniProt O96673).
T3 sequence (whole entry): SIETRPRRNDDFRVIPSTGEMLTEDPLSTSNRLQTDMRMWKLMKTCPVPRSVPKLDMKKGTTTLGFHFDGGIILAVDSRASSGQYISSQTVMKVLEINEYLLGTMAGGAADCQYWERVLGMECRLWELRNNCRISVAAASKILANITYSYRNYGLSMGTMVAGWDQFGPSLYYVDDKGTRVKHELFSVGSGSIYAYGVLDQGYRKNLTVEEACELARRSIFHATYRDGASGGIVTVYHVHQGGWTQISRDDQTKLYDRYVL
In words: Trypanosoma cruzi proteasome chymotrypsin-like activity (TcProtChymo) assay. Further: in the data most compounds retested in dose-response had high values. Conditions: 9.37 µM. Format: functional.

The species named for experiment [8] is Homo sapiens. In words: To identify inhibition of the IFN signalling (Jak-Stat) pathway via expression of an eGFP reporter gene under the control of an IFN-stimulated response element (ISRE) containing MxA promoter. Type of experiment: functional. Conditions: 30 µM.
The target in experiment [9] is T4, Tyrosyl-tRNA synthetase, putative (Trypanosoma cruzi (strain CL Brener)) (UniProt Q4DSP6).
T4 sequence (whole entry): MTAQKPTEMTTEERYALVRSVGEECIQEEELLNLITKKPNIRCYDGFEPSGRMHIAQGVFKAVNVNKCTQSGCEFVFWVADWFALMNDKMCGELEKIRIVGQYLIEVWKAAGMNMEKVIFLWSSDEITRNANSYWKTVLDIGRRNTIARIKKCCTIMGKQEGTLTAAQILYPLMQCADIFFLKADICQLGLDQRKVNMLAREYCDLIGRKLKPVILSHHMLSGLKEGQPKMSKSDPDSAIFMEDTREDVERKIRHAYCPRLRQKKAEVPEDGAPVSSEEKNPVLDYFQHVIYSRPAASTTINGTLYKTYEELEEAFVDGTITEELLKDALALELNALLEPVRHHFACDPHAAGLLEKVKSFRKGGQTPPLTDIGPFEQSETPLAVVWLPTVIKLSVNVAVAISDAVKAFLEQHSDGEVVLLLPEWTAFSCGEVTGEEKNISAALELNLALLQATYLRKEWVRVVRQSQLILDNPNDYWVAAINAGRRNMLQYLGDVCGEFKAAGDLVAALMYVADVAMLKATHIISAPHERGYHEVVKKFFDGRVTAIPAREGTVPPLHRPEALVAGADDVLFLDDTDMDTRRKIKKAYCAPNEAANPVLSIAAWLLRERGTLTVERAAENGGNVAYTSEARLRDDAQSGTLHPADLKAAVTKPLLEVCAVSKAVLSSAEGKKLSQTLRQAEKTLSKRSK
In words: Trypanosoma cruzi tyrosyl tRNA synthetase (TcYRS) _High Tyrosine SOP. Further: in the data most compounds retested in dose-response had high values. Type of experiment: functional. Conditions: 30 µM.

The target in experiment [10] is T4, Tyrosyl-tRNA synthetase, putative (Trypanosoma cruzi (strain CL Brener)). As to the kind of experiment: Trypanosoma cruzi tyrosyl tRNA synthetase (TcYRS) SOP. Format: functional. Conditions: 30 µM.
Experiment [11] concerns the target Chromo domain-containing protein 1 (Saccharomyces cerevisiae (strain ATCC 204508 / S288c) (Baker's yeast)) (UniProt P32657). In words: ScCHD-1 Enzyme Inhibition Assay. Further: in the data most compounds retested in dose-response had high values. Conditions: 30 µM. Format: functional.

Structures are written as SMILES. For some of these results: Potency and affinity values are given separately.

Chain of Protein translocase subunit SecA (Escherichia coli (strain K12)) (P10408 whole entry): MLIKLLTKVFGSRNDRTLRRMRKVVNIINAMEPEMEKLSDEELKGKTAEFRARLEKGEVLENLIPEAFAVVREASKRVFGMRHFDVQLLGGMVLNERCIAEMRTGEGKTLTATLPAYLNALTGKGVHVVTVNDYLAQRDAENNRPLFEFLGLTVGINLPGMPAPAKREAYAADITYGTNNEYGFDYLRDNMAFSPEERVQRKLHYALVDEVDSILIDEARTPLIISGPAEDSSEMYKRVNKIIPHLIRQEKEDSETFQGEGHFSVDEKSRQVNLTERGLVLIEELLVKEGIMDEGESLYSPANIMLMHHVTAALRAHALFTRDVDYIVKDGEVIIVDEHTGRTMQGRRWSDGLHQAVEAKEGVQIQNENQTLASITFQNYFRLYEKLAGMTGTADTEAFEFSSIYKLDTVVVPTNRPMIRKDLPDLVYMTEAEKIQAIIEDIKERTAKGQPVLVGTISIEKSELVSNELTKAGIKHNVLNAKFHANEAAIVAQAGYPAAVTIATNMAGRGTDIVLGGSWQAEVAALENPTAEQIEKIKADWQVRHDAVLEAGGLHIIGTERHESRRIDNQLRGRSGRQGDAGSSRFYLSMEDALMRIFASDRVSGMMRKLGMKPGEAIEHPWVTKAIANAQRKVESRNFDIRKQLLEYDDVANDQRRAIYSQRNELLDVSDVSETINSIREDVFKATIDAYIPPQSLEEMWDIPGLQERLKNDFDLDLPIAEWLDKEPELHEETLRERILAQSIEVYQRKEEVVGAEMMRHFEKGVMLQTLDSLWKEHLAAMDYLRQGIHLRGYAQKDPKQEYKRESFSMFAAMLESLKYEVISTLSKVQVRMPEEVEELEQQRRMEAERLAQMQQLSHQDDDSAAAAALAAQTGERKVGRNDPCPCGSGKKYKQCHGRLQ
Chain of Sialic acid-binding Ig-like lectin 9 (Homo sapiens) (Q9Y336 whole entry): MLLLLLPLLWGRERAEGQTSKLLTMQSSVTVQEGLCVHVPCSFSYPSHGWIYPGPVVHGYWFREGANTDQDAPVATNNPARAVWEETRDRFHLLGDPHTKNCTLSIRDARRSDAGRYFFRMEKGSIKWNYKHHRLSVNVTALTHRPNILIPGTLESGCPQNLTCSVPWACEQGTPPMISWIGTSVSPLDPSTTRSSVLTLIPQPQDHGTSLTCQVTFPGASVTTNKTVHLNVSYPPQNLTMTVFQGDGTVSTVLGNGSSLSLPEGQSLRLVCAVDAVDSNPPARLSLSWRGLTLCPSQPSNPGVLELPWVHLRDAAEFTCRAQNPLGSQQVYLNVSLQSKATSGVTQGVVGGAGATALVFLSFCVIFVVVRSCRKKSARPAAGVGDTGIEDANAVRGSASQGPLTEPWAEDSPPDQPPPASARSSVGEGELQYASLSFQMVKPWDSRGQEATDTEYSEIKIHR
Chain of Chromo domain-containing protein 1 (Saccharomyces cerevisiae (strain ATCC 204508 / S288c) (Baker's yeast)) (P32657 whole entry, the tested form may be a part): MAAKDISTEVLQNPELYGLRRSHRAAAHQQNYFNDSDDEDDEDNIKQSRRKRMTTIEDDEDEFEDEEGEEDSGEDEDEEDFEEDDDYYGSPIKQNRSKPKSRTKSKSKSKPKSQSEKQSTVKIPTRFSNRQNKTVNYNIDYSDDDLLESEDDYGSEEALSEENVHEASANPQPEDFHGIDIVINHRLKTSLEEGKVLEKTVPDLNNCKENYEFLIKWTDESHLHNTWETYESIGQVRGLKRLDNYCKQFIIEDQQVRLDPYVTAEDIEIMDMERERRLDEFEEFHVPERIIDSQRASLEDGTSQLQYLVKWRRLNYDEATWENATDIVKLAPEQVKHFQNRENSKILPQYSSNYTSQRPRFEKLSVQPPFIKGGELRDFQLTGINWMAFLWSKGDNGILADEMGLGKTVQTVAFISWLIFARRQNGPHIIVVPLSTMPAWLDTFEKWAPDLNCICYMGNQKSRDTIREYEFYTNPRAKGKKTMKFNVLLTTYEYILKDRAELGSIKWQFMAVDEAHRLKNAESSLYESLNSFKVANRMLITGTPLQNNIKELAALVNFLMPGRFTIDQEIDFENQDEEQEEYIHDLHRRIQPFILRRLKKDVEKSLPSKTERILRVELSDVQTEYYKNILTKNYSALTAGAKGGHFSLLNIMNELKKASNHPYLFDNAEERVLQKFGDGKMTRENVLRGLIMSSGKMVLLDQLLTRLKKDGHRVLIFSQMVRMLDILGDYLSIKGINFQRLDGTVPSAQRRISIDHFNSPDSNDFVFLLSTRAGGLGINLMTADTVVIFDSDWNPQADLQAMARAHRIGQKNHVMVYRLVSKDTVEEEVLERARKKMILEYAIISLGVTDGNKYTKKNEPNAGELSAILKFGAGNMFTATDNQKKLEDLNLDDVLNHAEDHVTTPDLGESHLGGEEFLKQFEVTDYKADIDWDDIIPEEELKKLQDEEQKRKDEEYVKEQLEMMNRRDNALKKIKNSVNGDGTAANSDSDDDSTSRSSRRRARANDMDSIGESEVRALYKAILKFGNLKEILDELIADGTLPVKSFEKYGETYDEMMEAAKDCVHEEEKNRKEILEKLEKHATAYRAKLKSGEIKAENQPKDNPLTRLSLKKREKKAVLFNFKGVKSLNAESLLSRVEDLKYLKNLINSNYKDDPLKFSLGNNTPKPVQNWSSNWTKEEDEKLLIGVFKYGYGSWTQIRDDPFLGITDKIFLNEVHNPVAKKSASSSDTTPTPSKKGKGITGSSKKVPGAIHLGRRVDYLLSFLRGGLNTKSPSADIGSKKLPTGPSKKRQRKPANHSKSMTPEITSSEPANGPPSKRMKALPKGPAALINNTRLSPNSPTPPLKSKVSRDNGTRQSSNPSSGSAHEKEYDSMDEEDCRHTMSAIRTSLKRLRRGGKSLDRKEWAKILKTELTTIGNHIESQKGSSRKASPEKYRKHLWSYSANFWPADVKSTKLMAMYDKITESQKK

For `CCc1nc(C2CCCN(C(=O)c3ccc4[nH]nnc4c3)C2)no1` (stereo unspecified), the Percent Effect in experiment [1] was -3.01%; in experiment [2], 0%; in [3], 1.62%; in experiment [4], 0.134%; in experiment [5], -4.8%; in experiment [6], 4%. In addition, the Percent Effect was 17.2% in experiment [7]; 11.3% in [8]; 0% in experiment [9]; 0% in experiment [10]; -11.2% in experiment [11].

Take `CCOc1cc(F)ccc1NS(=O)(=O)c1cc(C)c(C(=O)O)s1`: the Percent Effect in experiment [1] was -9.09%; in [2], 8.11%; in [3] it was -10.6%; in [4], 28.9%; in [5], 4.59%; in [6], 0.248%. Further, the Percent Effect was 8.15% in [7]; -8.12% in experiment [8]; -5.38% in [9]; -1.24% in [10]; -11.4% in [11].

Consider `CC(C)c1ccc(OCCC(=O)N2CCC(CC(N)=O)CC2)cc1`, for which the Percent Effect in [1] was -3.21%; in [2], 5.26%; in experiment [3], 5.06%; in experiment [4], 6.24%; in [5], 6.58%; in experiment [6], -2.68%. Moreover, the Percent Effect in [7] is 11%; in experiment [8], 5.75%; in experiment [9], 4.41%; in experiment [10] it was 12.2%; in experiment [11], -9.8%.

Turning to `Cc1ccc(NC(=O)NC(C)C(=O)N2CCS(=O)(=O)CC2)cc1` (stereo unspecified), the Percent Effect in [1] was -3.85%; in experiment [2], 5.41%; in [3] it was 2.74%; in experiment [4] it was 5.55%; in experiment [5] it was -1.74%; in experiment [6], -11.9%. Further, the Percent Effect was 12.4% in [7]; 11.4% in [8]; -0.529% in experiment [9]; 12.2% in [10]; -2.08% in [11].

`CC(C)c1cc(NC(=O)CN2CCc3ccccc3C2)on1`: the Percent Effect in experiment [1] was -4.45%; in [2] it was 28.6%; in experiment [3] it was -1.59%; in experiment [4], 2.02%; in [5], 5.99%; in experiment [6], -2.85%. Further, the Percent Effect in experiment [7] is 10.6%; in [8] it was 14.1%; in experiment [9], 7.77%; in experiment [10], 26.8%; in [11], -12.1%.

For `Cn1cnnc1C1CCN(C(=O)CCCOc2ccccc2F)CC1`, the Percent Effect in experiment [1] was -5.06%; in experiment [2], 10.4%; in experiment [3], -2%; in experiment [4] it was 4.13%; in experiment [5], -7.87%; in [6] it was 4.98%. Further, the Percent Effect in experiment [7] was 2.53%; in experiment [8], 14.2%; in experiment [9] it was 3.88%; in [10], 7.32%; in experiment [11] it was -2.08%.

As for `O=C(Cc1ccc2c(c1)OCO2)N1CCN(c2cnccn2)CC1`, the Percent Effect in experiment [1] is -1.75%; in experiment [2] it was 15.8%; in experiment [3], -3.5%; in experiment [4], 4.13%; in experiment [5], 6.77%; in experiment [6], 4.21%. In addition, the Percent Effect was 8.69% in [7]; 2.58% in [8]; 5.39% in experiment [9]; 21.9% in experiment [10]; -11.8% in experiment [11].

Take `CC(C)n1ncc2c1NC(=O)CC21C(=O)Nc2c(Cl)cc(Cl)cc21` (stereo unspecified): the Percent Effect in experiment [1] was -1.94%; in experiment [2], 6.67%; in [3] it was 3.17%; in [4], 6.18%; in experiment [5], -0.197%; in experiment [6], -9.33%. Also, the Percent Effect in [7] is 1.29%; in experiment [8] it was 13.3%; in [9], 2.12%; in [10], 10.3%; in experiment [11], -4.48%.

As to `O=C(c1ccncc1)N1CCCn2c(CN3CCCCC3)nnc2C1`, the Percent Effect is -3.23% in experiment [1]; 2.67% in experiment [2]; 9.49% in [3]; 2.61% in experiment [4]; 4.13% in [5]; -5.36% in [6]. In addition, the Percent Effect in experiment [7] was 5.9%; in experiment [8] it was -3.57%; in [9], 5.32%; in experiment [10] it was -1.28%; in experiment [11], 1.13%.

Turning to `CC(C(=O)N1CCC(Nc2cccnn2)CC1)n1ccnc1` (stereo unspecified), the Percent Effect was -2.11% in experiment [1]; 5.41% in experiment [2]; -6.39% in [3]; 14.9% in [4]; 4.43% in [5]; -3.21% in experiment [6]. Further, the Percent Effect in experiment [7] is 3.42%; in experiment [8], 11.9%; in experiment [9] it was 3.45%; in experiment [10], 6.17%; in experiment [11] it was -6.18%.

For the compound `Cc1ccc(CN2CCC3(CC2)CC(c2cccnc2)CO3)s1` (stereo unspecified), the Percent Effect in experiment [1] is -5.83%; in experiment [2], 5.41%; in experiment [3], 1.22%; in experiment [4], -3.96%; in experiment [5], 0%; in experiment [6], 7.08%. The Percent Effect in experiment [7] was 4.65%; in experiment [8], 0.622%; in experiment [9], 8.91%; in [10], 11%; in [11], -2.92%.
